Measurements published in PubChem BioAssay AID2289 (National Center for Advancing Translational Sciences (NCATS), 2010).
The campaign covered roughly 340,000 compounds. About 3,300 (0.97%) were called active. Another 9% or so got no clear call; they are omitted. Calls come from the whole dose curve; as a rule, active = well fitted inhibition curve with a large enough effect; inconclusive = small, poorly fitted or top-dose-only effect, or effect the other way; inactive = flat fitted curve, though single readings scatter. Some of the results follow.

assay: qHTS Assay for Modulators of miRNAs and/or Inhibitors of miR-21; details: HeLa miR-21-FLuc reporter, luciferase luminescence, 48 h; actives lower the signal; note: nearly all actives have a fitted effect of over 55% in size
Procedure, shortened: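 HeLa cells stably expressing CMV-driven firefly luciferase with a downstream miR-21 binding sequence, endogenously expressing miR-21, were treated with titrations (up to about 40uM final) for 48 hours at 37 degree Celsius. Luciferase luminescence was read after lysis.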
Potency is the fitted concentration of half-maximal effect.

Potency, active:
C/C(=N\NC(=O)c1sccc1C)c1cccnc1 4.14 µM
COc1cc(SC)ccc1C(=O)NCC1CCCCC1 10.4 µM
C/C(=N\Nc1ccc(C)c(Cl)c1)c1cccnc1 13.1 µM
COc1ccccc1Nc1ncc2c(n1)CCN(CC(C)C)C2 6.56 µM
COc1c(O)cc2oc(-c3ccc(O)cc3)cc(=O)c2c1O 2.33 µM
COc1ncccc1-c1nnn(-c2ccc(C)cc2)n1 1.47 µM
COc1ccccc1N1CCN(C(=S)NC(=O)/C=C/c2ccccc2)CC1 9.27 µM
COc1cccc(C(=O)Nc2nnc(-c3ccccc3)s2)c1 0.826 µM
COc1ccccc1C(=O)Nc1nc2cc3c(cc2s1)OCO3 0.736 µM
CC1CCCN(C(=O)c2cc3c(=O)n4ccccc4nc3s2)C1 (stereo unspecified) 14.7 µM
COc1ccc(CNc2nc3ccccc3n2C)c(O)c1 1.17 µM
COc1cccc(-c2ccc3c(N)c(C(=O)Nc4cc(F)ccc4F)sc3n2)c1 11.7 µM
CC(=O)Nc1nc2ccc(NC(=O)c3ccco3)cc2s1 10.4 µM
O=C(Nc1ccccc1)OCCOc1ccccc1 3.69 µM
O=C1/C(=C/c2ccccc2)CCCc2ccccc21 7.36 µM
O=C(c1ccncc1)N1N=C(c2ccc(Cl)cc2)CC1c1ccccc1O (stereo unspecified) 6.56 µM
Cn1cccc1CC(=O)N/N=C/c1ccc(C(C)(C)C)cc1 10.4 µM
CN(Cc1nc(-c2cccc(Cl)c2)no1)C1CCOCC1 7.36 µM
Clc1c(-c2ccccc2)nc2ccccn12 5.21 µM
CCOC(=O)c1sc2nc(-c3ccccc3)ccc2c1N 0.0927 µM
NC(=O)NC(=O)C(Nc1ccc(N2CCCCC2)cc1)c1ccccc1 (stereo unspecified) 13.1 µM
Cn1c(C(=O)NCC2CCCO2)cc2oc3ccccc3c21 (stereo unspecified) 2.07 µM
O=C(Nc1ccc(N2CCCC2)cc1)c1cccc(Cl)c1 0.329 µM
COc1ccc(C(=O)NCCSC2CCCCC2)cc1 7.36 µM
COc1ccc(-c2nc(C#N)c(NCC3CCCO3)o2)cc1OC (stereo unspecified) 14.7 µM
Brc1c(CSc2nc3ccccc3s2)nc2ncccn12 3.29 µM
CCN=C1S/C(=C\c2sccc2C)C(=O)N1CC 16.5 µM
C/C(=N\Nc1nncc2ccccc12)c1ccc(C(C)(C)C)cc1 7.36 µM
O=C(COc1ccccc1[N+](=O)[O-])Nc1ccc2c(c1)OCO2 3.29 µM
Cc1ccc2oc(-c3ccc(C)c(NC(=S)NC(=O)c4cccs4)c3)nc2c1 0.521 µM
Cc1ccccc1CNC(=O)Cc1ccccc1[N+](=O)[O-] 5.21 µM
O=C(CNC(=O)c1cccs1)c1ccc(Br)cc1 3.29 µM
O=C(O)c1ccc(N/N=C/C2=Cc3ccccc3OC2)cc1 1.17 µM
O=C(Nc1cccc2ccccc12)c1onc2c1CCCC2 5.85 µM
COc1ccc(C(=O)Nc2ccc(Cl)c(Cl)c2)c(OC)n1 0.355 µM
Cc1ccc(/C(N)=N/OC(=O)c2ccc(Cl)cc2Cl)cc1 1.04 µM
c1ccc(-c2nnc(-c3ccccc3)nn2)cc1 2.07 µM
CCCOc1ccc(-c2nc(N3CCN(C)CC3)c3ccccc3n2)cc1 2.93 µM
CC(NC(=O)c1sc2ccccc2c1Cl)C1CCCO1 (stereo unspecified) 5.21 µM
Cc1ccc(-c2nc3ccccc3s2)cc1NC(=S)NC(=O)/C=C/c1ccco1 10.4 µM
Cc1c(C(N)=O)sc2nc(-c3ccccc3)cn12 11.7 µM
CC(C)OC(=O)CSc1nc(N)c(C#N)cc1C#N 5.85 µM
COc1cccc(NC(=O)C(=O)NCC(c2ccc3c(c2)OCO3)N2CCN(C)CC2)c1 (stereo unspecified) 4.65 µM
O=C(NNC(=S)Nc1ccccc1)c1ccc(O)cc1 7.36 µM
Cc1ccc2c(c1)c1ncnc(N3CCC4(CC3)OCCO4)c1n2C 7.36 µM
NC(=O)c1sc2nc(-c3cccnc3)ccc2c1N 18.5 µM
CN(C(=O)c1ccco1)c1nc(-c2ccccc2)cs1 1.85 µM
O=C(Nc1ncc(Cc2cccc(Cl)c2)s1)C1CCCO1 (stereo unspecified) 7.36 µM
C=CCSc1cc(C)nc2c(-c3ccccc3)cnn12 2.07 µM
CCn1c(=NC(=O)c2ccc3c(c2)OCCO3)sc2c(C)ccc(OC)c21 1.31 µM
O=c1c2ccccc2nc2sc3ccccc3n12 6.56 µM
O=c1c2ccccc2nnn1COc1cccc(Cl)c1 13.1 µM
Cc1ccc2oc(C(=O)NCCCN3CCOCC3)c(C)c2c1 2.93 µM
CCSc1cc(C)nc2c(-c3ccccc3)cnn12 0.656 µM
CC1CCN(C(=S)NCCc2ccccc2)CC1 2.93 µM
O=C(NC(=S)Nc1ccccc1C(=O)O)c1ccc(-c2ccc(Br)cc2)o1 11.7 µM
Cc1nn(-c2ccccc2)c(Cl)c1/C=N/Nc1nc2ccccc2[nH]1 0.293 µM
CCSc1nnc2ccc(-c3ccc(C)cc3)nn12 16.5 µM
Cc1cccc(OCC(=O)O/N=C(\N)c2ccccn2)c1 7.36 µM
N#Cc1c(/N=C/c2cccs2)sc2c1CCCCC2 0.464 µM
COc1ccc(-n2cc(-c3ccccc3)nc2SC)cc1 8.26 µM
COc1ccnc(Oc2ccc3ccccc3c2)c1C#N 2.93 µM
Clc1ccc(-c2cnc3ccccc3n2)cc1 4.14 µM
O=C(O)c1cccc(N/N=C/c2ccc(OC(F)(F)F)cc2)c1 0.0521 µM
Cc1ccc(Nc2nc(N)c([N+](=O)[O-])c(NCCO)n2)cc1C 13.1 µM
CCOc1ccc(/C=N/N(C)c2ccccc2)cc1OC 4.65 µM
